In PubChem BioAssay (NCI) one finds growth data, which are given here for 15 compounds.

Compounds without any hit were thinned out: in the full panel of roughly 83,000, 20% have a hit.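 Cells were grown in 96-well plates and exposed to the test compound at a single concentration for 48 hours; results are reported as percent growth, with values below 10 considered active.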 A number with no mark means an inactive call. Active and inactive are the calls of the source.

Test systems include NCI-H23 lung; NCI-H226 lung; NCI-H322M lung; HOP-62 NSCLC; NCI-H460 lung; NCI-H522 lung; A549/ATCC NSCLC; 786-0 renal; COLO 205 colon; HOP-92 NSCLC.
What all share (test): NCI-60 one-dose screen, 48 h (100 = growth as untreated, 0 = no growth, -100 = all killed)
Common to all, as to settings: 10 µM unless noted

Take `CN(C)CC(=O)Nc1ccc2ncnc(Nc3ccc(Oc4cccc(C(F)(F)F)c4)c(Cl)c3)c2c1`: the growth was 75.9% in the experiment on NCI-H23 lung; 80.7% in the experiment with NCI-H226 lung; 45.3% with NCI-H322M lung; 76.5% in the experiment with HOP-62 NSCLC; 8.52% (active) with NCI-H460 lung; 67.7% in the experiment on NCI-H522 lung. In addition, the growth in the experiment with A549/ATCC NSCLC is 47.5%; in the experiment with 786-0 renal it was 59.4%; in the experiment with COLO 205 colon, 35.9%.

`C/C(=C(/c1ccc(Cl)cc1)c1ccc(OCCN2CCCC2)cc1)c1ccc(Cl)cc1`: the growth in the experiment with NCI-H23 lung was 80.3%; in the experiment on NCI-H226 lung, 107%; in the experiment on NCI-H322M lung, 92.9%; with HOP-62 NSCLC it was 104%; with NCI-H460 lung, 70.6%; in the experiment on NCI-H522 lung, 88.8%. Moreover, the growth in the experiment with A549/ATCC NSCLC was 63.4%; with 786-0 renal it was 82.7%; in the experiment on COLO 205 colon, 48.5%.

In the case of `Cc1ccc(S(=O)(=O)N2CCCC2CO)cc1` (configuration not stated), the growth was 84.9% in the experiment with NCI-H23 lung; 99.9% with NCI-H226 lung; 93.6% in the experiment on NCI-H322M lung; 188% in the experiment with HOP-62 NSCLC; 99.9% with NCI-H460 lung; 90.7% in the experiment on NCI-H522 lung. Further, the growth is 103% with A549/ATCC NSCLC, 100% with 786-0 renal and 103% in the experiment with COLO 205 colon.

For the compound `CS(=O)(=O)Nc1cc(-c2ccc3ncnc(Nc4c(Cl)ccc5c4OCO5)c3c2)cnc1Cl`, the growth is 0.217% (active) in the experiment on NCI-H23 lung; 12.7% with NCI-H226 lung; -39% (active) in the experiment with NCI-H322M lung; 9.21% (active) with HOP-62 NSCLC; 7.13% (active) in the experiment with NCI-H460 lung; -13.8% (active) in the experiment on NCI-H522 lung. Besides, the results for the growth in the experiment with A549/ATCC NSCLC and in the experiment with 786-0 renal were -13.7% (active) and 0.785% (active), respectively.

Turning to `Oc1c(Cl)cc(Cl)c2ccc(Cn3cc(-c4cc(F)cc(F)c4)nn3)nc12`, the growth in the experiment on NCI-H23 lung is 92.3%; with NCI-H226 lung, 95.1%; with NCI-H322M lung, 111%; with HOP-62 NSCLC it was 98.9%; in the experiment on NCI-H460 lung, 104%; in the experiment with HOP-92 NSCLC, 29%. Further, the growth is -38.7% (active) with NCI-H522 lung, 102% in the experiment with A549/ATCC NSCLC, 95.6% with 786-0 renal and 70.4% with COLO 205 colon.

For `N#Cc1cccc(NC(=O)c2oc3ccccc3c2-c2cnn(-c3ccccc3)c2)c1`, the growth in the experiment on NCI-H23 lung is 83.7% [50 µM]; in the experiment on NCI-H226 lung it was 72.5% [50 µM]; with NCI-H322M lung, 74.1% [50 µM]; in the experiment on HOP-62 NSCLC it was 92.6% [50 µM]; with NCI-H460 lung, 84.3% [50 µM]; in the experiment with NCI-H522 lung, 59% [50 µM]. In addition, the growth in the experiment with A549/ATCC NSCLC is 81.4% [50 µM]; in the experiment with 786-0 renal, 85.7% [50 µM]; with COLO 205 colon, 91.8% [50 µM].

In the case of `CCOC(=O)c1cn2ncnc(Oc3ccc(NC(=O)NC4CCCCC4)c(Cl)c3)c2c1C`, the growth in the experiment on NCI-H23 lung is 68.8%; with NCI-H226 lung, 92.6%; in the experiment with NCI-H322M lung it was 85.2%; in the experiment on HOP-62 NSCLC, 79.9%; in the experiment on NCI-H460 lung, 96.4%; in the experiment on HOP-92 NSCLC, 86.8%. The growth with NCI-H522 lung is 67.1%; with A549/ATCC NSCLC, 58.7%; in the experiment with 786-0 renal, 81.6%; in the experiment on COLO 205 colon, 96.9%.

In the case of `C=C1C(=O)O[C@H]2[C@H]1CC/C(COC(=O)NCc1cc[nH]c1)=C\CC[C@@]1(C)O[C@@H]21`, the growth with NCI-H23 lung is 85.8%; in the experiment on NCI-H226 lung it was 68.5%; in the experiment with NCI-H322M lung, 89.5%; in the experiment on HOP-62 NSCLC, 87.3%; in the experiment on NCI-H460 lung, 68.5%; in the experiment on NCI-H522 lung, -8.14% (active). For the same compound, the growth in the experiment on A549/ATCC NSCLC is 86.7%; with 786-0 renal, 49.5%; in the experiment with COLO 205 colon it was 31.2%.

Turning to `c1cnc2[nH]cc(-c3csc(-c4cn(CCCN5CCOCC5)c5ccccc45)n3)c2c1`, the growth with NCI-H23 lung is 68.1%; in the experiment with NCI-H226 lung it was 61.5%; with NCI-H322M lung, 80.2%; in the experiment on HOP-62 NSCLC it was 48.7%; in the experiment with NCI-H460 lung, 45.4%; with NCI-H522 lung it was 56.9%. The growth in the experiment on A549/ATCC NSCLC was 54.4%; in the experiment on 786-0 renal, 28.4%; with COLO 205 colon, 31.2%.

Regarding `C#CCn1cnc2c(Nc3cccc(NC(=O)C=C)c3)ncnc21`, the growth is 89.7% in the experiment with NCI-H23 lung; 66.3% in the experiment with NCI-H226 lung; 103% in the experiment on NCI-H322M lung; 75.2% in the experiment with HOP-62 NSCLC; 80.3% with NCI-H460 lung; 79.4% in the experiment with NCI-H522 lung. Besides, the growth was 63.9% in the experiment on A549/ATCC NSCLC, 61.7% with 786-0 renal and 84.4% in the experiment on COLO 205 colon.

As for `CN[C@]12CC3(C=CC(=O)C=C3)O[C@@]1(Cc1ccc(OC)cc1)N(C)C(=O)N2`, the growth with NCI-H23 lung is 82.8%; in the experiment with NCI-H226 lung, 22.2%; with NCI-H322M lung, 49.7%; with HOP-62 NSCLC, 23.9%; with NCI-H460 lung, 98.7%; in the experiment with NCI-H522 lung it was -46.5% (active). For the same compound, the growth is 79.7% in the experiment on A549/ATCC NSCLC, 6.84% (active) with 786-0 renal and 19% in the experiment on COLO 205 colon.

`CC1=NN(c2nc(SCC(=O)Nc3nc4ccc(C)cc4s3)nc(-c3ccccc3)c2C#N)C(=O)C1`: the growth in the experiment on NCI-H23 lung is 105%; in the experiment on NCI-H226 lung, 89.4%; in the experiment on NCI-H322M lung it was 96.7%; in the experiment with HOP-62 NSCLC, 86.4%; with NCI-H460 lung, 100%; with NCI-H522 lung it was 91.1%. In addition, the figures for the growth in the experiment on A549/ATCC NSCLC, in the experiment with 786-0 renal and in the experiment on COLO 205 colon were 107%, 100% and 118%, respectively.

As to `CCCCCCC1(C)NCCO1` (configuration not stated), the growth in the experiment on NCI-H23 lung was 99.1%; with NCI-H226 lung it was 103%; with NCI-H322M lung, 87.3%; in the experiment on HOP-62 NSCLC it was 105%; in the experiment with NCI-H460 lung it was 106%; with NCI-H522 lung, 100%. For the same compound, the growth with A549/ATCC NSCLC was 99.4%; with 786-0 renal, 102%; in the experiment on COLO 205 colon it was 102%.

Consider `O=C(Nc1nn(-c2ccc(Cl)cc2Cl)nc1-c1ccccc1)c1ccccc1`, for which the growth with NCI-H23 lung was 97.2%; in the experiment on NCI-H226 lung, 98.6%; with NCI-H322M lung, 99.2%; in the experiment on HOP-62 NSCLC, 77.3%; in the experiment with NCI-H460 lung, 107%; with HOP-92 NSCLC, 86.9%. In addition, the growth in the experiment on NCI-H522 lung was 87.2%; in the experiment on A549/ATCC NSCLC it was 94.7%; with 786-0 renal, 94.3%; in the experiment with COLO 205 colon it was 99.3%.

In the case of `COCCn1c(-c2csc(-c3cn(C)c4ccc(OC)cc34)n2)cc2cccnc21`, the growth is 63.8% in the experiment with NCI-H23 lung; 81.3% in the experiment with NCI-H226 lung; 82.4% with NCI-H322M lung; 60.9% with HOP-62 NSCLC; 21.7% with NCI-H460 lung; -24.5% (active) with NCI-H522 lung. In addition, the growth was 48% with A549/ATCC NSCLC, 30.9% in the experiment with 786-0 renal and 37.5% in the experiment with COLO 205 colon.
